This is one part of a sample in which hits are shown more often than they occur.
mHTT CaM bind: inhibitors of human mutant huntingtin-calmodulin interaction; P42858; AlphaScreen His-mHTT/GST-CaM binding, luminescence; inhibition, % at 15 µM; 3.6% of 190,000 active;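 further: 0% = both proteins with DMSO and 100% = one protein alone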
Pf apPOL block: Pf-apPOL DNA polymerase inhibition; 0.25% of 210,000 active; inhibition, % at 10 µM; Recombinant Pf-apPOL, molecular beacon fluorescence, 1.5 h
* marks the source's active call; other numbers are inactive results; x = not tested or not shown; ! = not confirmed by another sample. No stated cut-off is given here; in the data, active means inhibition above about 50%; inactive means the rest.

SMILES	mHTT CaM bind	Pf apPOL block
Cc1cccc(N=Cc2cc3c(cc2[N+](=O)[O-])OCO3)c1C	89.0*	0.1
Cn1nc(C(=O)NCc2ccc(Cl)cc2)c2c1CCN(C(=O)c1c(F)cccc1F)C2	57.9*	-4.3
COc1ccc(-n2nc3c(c2NC(=O)c2ccc(C(C)(C)C)cc2)CSC3)cc1	100.0*	3.4
CCc1ccccc1NC(=O)c1ccc(C)cc1Cl	-5.5	3.9
Cc1[nH]c2ccccc2c1C=Nc1ccc(Cl)cc1	26.0	-0.7
COc1ccc(-c2c(-c3ccc(O)cc3O)n[nH]c2C)cc1	34.9	11.6
O=Cc1ccc(-c2ccccc2[N+](=O)[O-])o1	8.0	-1.4
COc1ccccc1Nc1nc(-c2ccccc2)cs1	18.1	-1.2
Cc1ccc(Cn2c(CN3CCC(C(=O)NCc4ccco4)CC3)cc3ccccc32)cc1	37.9	2.1
O=C1C(=CC=Cc2ccco2)Oc2cc(O)ccc21	57.7*!	51.2*
O=C(c1ccc(OCC2CCCN2C(=O)c2ccc(F)cc2F)cc1)N1CCOCC1 (stereo unspecified)	3.9	-5.0
O=C(NCc1cccnc1)C(=O)NCc1cccnc1	-5.0	1.0
CC(C)n1c(C2CCN(C(=O)Nc3cc(F)ccc3F)C2)nc2ccncc21 (stereo unspecified)	-2.5	-5.8
CCOC(=O)Cn1nnc(-c2cccs2)n1	x	-6.3
COC(=O)c1cccc(NC(=O)N2CC3CCCN3c3ccccc32)c1 (stereo unspecified)	69.4*	-1.8
Cc1ccc(/C=C(\C#N)c2[nH]nc(N)c2C#N)cc1	31.3	-0.8
O=C(Nc1ccc(I)cc1)c1cc2ccccc2o1	-9.0	1.4
CC[C@@H]1CC=C[C@H]2[C@H]1C(=O)N(Cc1ccccc1)[C@H]2c1cccc([N+](=O)[O-])c1	13.7	1.0
O=[N+]([O-])C1=C(Nc2ccc(Cl)c(Cl)c2)CS(=O)(=O)C1	75.2*	-2.7
Oc1ccccc1N=Cc1c(Cl)cccc1Cl	12.0	-5.2
O=S(=O)(Nc1ccc(Br)cc1F)c1ccc(F)cc1	-5.3	x
Cc1oc(CC(C)C)c(CN2CCOCC2)c1C(=O)O	-1.3	-0.8
COc1ccc(S(=O)(=O)Nc2ccccc2NS(=O)(=O)c2ccc(OC)cc2)cc1	5.9	3.0
CC(=O)c1c(C(C)=O)c(C)n(-c2ccc(N)cc2)c1C	20.4	-2.7
O=c1[nH]nc(SCc2ccc(F)cc2)c(=O)[nH]1	-5.0	1.2
SMILES	mHTT CaM bind	Pf apPOL block
Brc1ccc(CSc2nnc(-c3ccccc3)o2)cc1	-11.0	-3.4
N#C/C(=C\c1ccc(-c2cc(Cl)cc(Cl)c2)o1)c1nn(CCO)c(N)c1C#N	57.7*	-4.7
COc1ccc(-n2nc3c(c2NC(=O)/C=C/c2ccc(OC)c(OC)c2)CS(=O)(=O)C3)cc1	13.0	-1.8
O=C(NCc1n[nH]c(=O)c2ccccc12)C1CCCO1 (stereo unspecified)	-3.3	-0.9
Cc1nc2ccc3nc(NC(=O)c4ccccc4Cl)sc3c2s1	72.0*!	-7.4
COc1ccc(N2CC(c3nnc(NC(=O)Cc4ccc(Cl)cc4)o3)CC2=O)cc1 (stereo unspecified)	4.8	-1.3
CCOC(=O)N1CCC2(CC1)N=C(c1ccc(OCC)cc1)CC(c1ccccc1O)N2 (stereo unspecified)	20.6	2.5
N#CC1=C2CCCCC2C2(CCCCC2)C(C#N)(C#N)C1=O (stereo unspecified)	-2.0	x
CCc1ccc(C2C(C#N)=C(SCC(=O)c3ccc([N+](=O)[O-])cc3)NC(C)=C2C(C)=O)cc1 (stereo unspecified)	59.7*	1.9
O=C(CN1C(=O)C(c2ccccc2)=NC12CCCC2)Nc1cccc(Cl)c1	73.6*	-1.2
CN(C)c1ccc(C2NC(=O)c3c(sc4c3CCCC4)N2)cc1 (stereo unspecified)	26.0	11.5
COc1ccc(-c2nnc(NC(=O)CS(=O)(=O)c3ccc(F)cc3)o2)c(OC)c1	31.5	4.0
COc1ccc(C2=NN3C(C2)c2cccc(OC)c2OC32CCCCC2)cc1 (stereo unspecified)	50.0	-20.5
O=C(Sc1ccc(Cl)cc1)c1ccc(C#Cc2ccccc2)o1	x	5.6
O=C(c1ccc(F)cc1)N1CCCC(c2ccnc(Nc3cccc(F)c3)n2)C1 (stereo unspecified)	80.9*	0.4
COc1ccc(-c2nc3n(n2)C(c2ccc(OC)c(OC)c2)C2=C(CCCC2=O)N3)cc1 (stereo unspecified)	16.3	-0.8
C=CCn1c(CSc2ccccc2[N+](=O)[O-])n[nH]c1=S	x	59.5*
O=C(CN1CCOCC1)NCCCCCNC(=O)CN1CCOCC1	-9.6	x
Cn1ccc2c(-c3ccc(F)cc3F)cc3c(c21)C1CCC3O1 (stereo unspecified)	12.5	12.0
COc1cc(OC)cc(C2=Cc3ccccc3C(CC(C)=O)N2c2ccc(-c3cccs3)cc2)c1 (stereo unspecified)	40.3	-3.3
CCSc1nnc2c(n1)OC(c1cc(O)c(O)c(Br)c1)Nc1ccccc1-2 (stereo unspecified)	2.0	5.5
Cc1ccc2ncn(C3CCN(C(=O)C(C)Oc4ccccc4)CC3)c2c1 (stereo unspecified)	8.9	-3.7
COc1cccc(N2CCN(c3nc(C(=O)N(C)C)cs3)CC2)c1	16.6	-5.0
Cn1c(C2CCN(S(=O)(=O)c3ccc(F)c(F)c3)CC2)cc(=O)n2nccc12	12.2	-1.1
Cc1ccc(N2CCN3c4ccccc4CC(C(=O)N4CCSCC4)C3C2)cc1 (stereo unspecified)	57.6*	-1.0
SMILES	mHTT CaM bind	Pf apPOL block
O=C1NN(c2cccc(C(F)(F)F)c2)C(=O)/C1=C/c1ccc([N+](=O)[O-])o1	98.0*	-0.6
CN(C)c1ccc(C=Nc2nc(-c3ccccc3)cs2)cc1	65.0*	-0.6
CCOc1cc(N2CCOCC2)c(OCC)cc1NC(=O)c1cccs1	x	-8.2
O=[N+]([O-])c1ccc(/C=C/S(=O)(=O)N2C=Cc3ccccc3C2c2c[nH]c3ccccc23)cc1 (stereo unspecified)	57.0*	1.9
O=C1C(Nc2cccc(Cl)c2)=C(N2CCCCC2)C(=O)c2ccccc21	68.0*	0.8
O=C(NCc1cccnc1)[C@@H]1CC=C[C@@H]2CCN(Cc3ccc(Cl)c(Cl)c3)C(=O)[C@@H]21	59.2*	-6.5
O=C(Nc1cccc(F)c1)N1CC2CCCN2c2ccccc21 (stereo unspecified)	46.3	-2.8
CN1CCN(C(=O)c2ccc(-c3nc(-c4ccc(F)cc4)no3)cc2)CC1	12.8	-3.3
CN(C)c1ccc(NC(=O)c2ccc(Cn3cc([N+](=O)[O-])cn3)cc2)cc1	75.0*	-3.5
O=C(Cn1ccc2c(=O)[nH]ccc21)Nc1ccccc1Cl	17.3	82.4*
CCN(CC)CCC(c1ccc(OC)cc1)c1c(OC)cc(OC)c2c(C)cc(=O)oc12 (stereo unspecified)	14.4	-7.2
CC1(C)OC(=O)C(=Cc2ccc(-c3ccc([N+](=O)[O-])cc3)o2)C(=O)O1	2.0	-3.9
CCC(=O)NC(c1cccc([N+](=O)[O-])c1)c1ccc2cccnc2c1O (stereo unspecified)	100.0*	-1.8
CCc1ccc(S(=O)(=O)N=C2C=C(Nc3ccccc3OC)C(=O)c3ccccc32)cc1	93.0*	-0.5
O=C(Nc1nc2c(s1)CN(C(=O)COc1ccccc1)CC2)c1cnccn1	9.1	10.7
O=C(c1ccco1)N1CCN(C2=NN=C(c3cccs3)CS2)CC1	95.7*	50.1*
Nc1ccccc1-c1nnc(SCc2ccccc2)[nH]c1=O	2.0	4.4
Cc1ccc(NC(=O)c2cn3c(n2)CCCC3)c(C)c1	1.4	-6.6
COc1cccc(C(=O)N2CCC3(C2)NC(=O)N(Cc2ccc(Cl)cc2)C3=O)c1 (stereo unspecified)	12.5	-1.1
O=[N+]([O-])c1ccccc1-c1ccc(/C=C/c2ccncc2)o1	69.0*	6.0
CCC(=O)N(C)CC(=O)N1N=C(c2ccc(C)c(C)c2)CC1c1ccc(F)cc1 (stereo unspecified)	71.5*	-6.3
CC(C)c1nnc2n1CCN(C(=O)c1cc(-c3cccs3)[nH]n1)C2	3.7	-3.8

From PubChem BioAssay
